Assay results published in PubChem BioAssay AID1851 (National Center for Advancing Translational Sciences (NCATS), 2009).
About 5,100 (32%) of roughly 16,000 compounds were called active. About 25% were inconclusive and are not listed. The call rests on the fitted dose curve; in most records, active means well fitted curve in the direction sought with a large enough effect; inconclusive means small, poorly fitted or top-dose-only effect, or effect the other way; inactive means no such curve, though single readings can be large or run the other way. This is one part of the list.

Target: Cytochrome P450 3A4 (Homo sapiens) (UniProt P08684)
Test: Cytochrome panel assay with activity outcomes
Details: recombinant CYP, pro-luciferin dealkylation, luminescence, p450-cyp3a4; series mostly up to 57.1 µM; activity, negative = inhibition: at the top concentration
On the % scale 0 is the no-effect control and ±100 the full control effect.

Sequence of Cytochrome P450 3A4 (Homo sapiens) (P08684 whole entry, looked up): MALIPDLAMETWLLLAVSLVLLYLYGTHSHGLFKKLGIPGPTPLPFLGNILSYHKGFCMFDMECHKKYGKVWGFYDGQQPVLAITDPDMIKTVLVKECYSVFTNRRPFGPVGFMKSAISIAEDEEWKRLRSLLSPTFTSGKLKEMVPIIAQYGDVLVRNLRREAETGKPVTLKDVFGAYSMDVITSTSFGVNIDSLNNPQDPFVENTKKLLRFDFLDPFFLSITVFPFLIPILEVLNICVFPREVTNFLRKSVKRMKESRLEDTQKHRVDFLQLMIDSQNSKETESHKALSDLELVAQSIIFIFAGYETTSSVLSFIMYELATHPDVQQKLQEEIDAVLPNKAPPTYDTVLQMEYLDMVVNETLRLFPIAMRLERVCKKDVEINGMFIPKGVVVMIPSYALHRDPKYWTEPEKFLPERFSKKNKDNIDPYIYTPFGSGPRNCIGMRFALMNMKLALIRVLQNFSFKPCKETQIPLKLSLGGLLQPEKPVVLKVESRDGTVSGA

activity, negative = inhibition, inactive:
COCc1nnc(NC(=O)CSc2ccc(C)cc2)s1 -22.6% [at 11.4 µM], O=S(=O)(c1ccccc1)N1CCC2(CC1)CN(c1ncccn1)C2 3.08%, O=C(CSc1nc2ccccc2o1)Nc1nc2ccccc2s1 -7.57% [at 2.29 µM], COc1ccccc1OCCOc1ccc(/C=C2/C(=N)N3OC(C)=CC3=NC2=O)cc1OC -12.2%, Oc1c(Cl)cc(C(c2cc(Cl)c(O)c(Cl)c2)C(c2cc(Cl)c(O)c(Cl)c2)c2cc(Cl)c(O)c(Cl)c2)cc1Cl -26.2% [at 11.4 µM], COc1ccc(-c2nc3cnc(N4CCOCC4)nc3n(CCc3ccccc3)c2=O)cc1 -9.07%, COc1ccc(C(=O)n2nc(-c3ccccc3)nc2SC)cc1 6.71%, CCOC(=O)CSC1=C(C#N)C(C)C2=C(CCCC2=O)N1 (stereo not drawn) -26.3%, CCOc1cc(NC(=O)c2ccccc2[N+](=O)[O-])c(OCC)cc1NC(=O)CC(C)C 3.38% [at 2.29 µM], Cc1cccc(C(=O)Nc2nnc(-c3ccc(C(C)(C)C)cc3)s2)c1 16%, CC(C)=C[C@H]1[C@@H](C(=O)Oc2ccccc2C(C)C)C1(C)C -13.1% [at 11.4 µM], N[C@@H](CSCc1ccccc1)C(=O)O -6.14% [at 11.4 µM], Cc1cnn(-c2cc(N/N=C/c3ccccc3)ncn2)c1 -6.74%, CC(C)N(CCNC(=O)C1CCC(=O)N1Cc1ccc(F)cc1)Cc1ccccc1 (stereo not drawn) -25.2%, Cc1nc(Oc2ccc(Cl)cc2)c2oc3ccccc3c2n1 5.99% [at 2.29 µM], COCCn1c(=O)c(-c2ccccc2)nc2cnc(Nc3cccc(OC)c3)nc21 -26.2%, COc1ccc(OC)c(NC(=O)C(CC(=O)O)NCc2ccco2)c1 (stereo not drawn) -1.25%, Nc1[nH]c(=O)nc2c1ncn2[C@H]1O[C@@H](CO)[C@@H](O)[C@@H]1O -8.49% [at 11.4 µM], CC(C)(SCc1ccccc1)[C@H](N)C(=O)O -12.3% [at 11.4 µM], CCN1CCN(CCCNC(=O)C(NC(=O)C2CCC(C)CC2)C(C)C)CC1 (stereo not drawn) -9.25%, CN(C)CCNC(=S)Nc1cccc(Cl)c1 21.6%, CN1C(=C2C(=O)OC(C)(C)OC2=O)Sc2ccccc21 -3.54%, COCCn1c(=O)cnc2cnc(Nc3ccccc3)nc21 -22.2%, CN1CCN(CCCNC(=O)C2CCN(c3nnc(-n4cccc4)s3)CC2)CC1 -16%, Oc1ccccc1C(Sc1nc2ccccc2s1)Sc1nc2ccccc2s1 -6.59% [at 11.4 µM], CCOC(=O)Cc1csc(NS(=O)(=O)c2ccccc2)n1 6.45% [at 2.29 µM], CCS(=O)(=O)c1ccc(O)c(NC(=O)Nc2ccccc2)c1 -25.1%, Cc1cccc([C@@H]2CN(C)CCc3c2cc(O)c(O)c3Cl)c1 7.75%, O=C1c2ccccc2S(=O)(=O)N1CCCCN1CCN(c2ncccn2)CC1 -10.4%, Cc1cc(C)n2c(SCC(=O)N(C)C3CCS(=O)(=O)C3)nnc2n1 (stereo not drawn) -7.37%, c1cncc(-c2cncnc2NC2CCNCC2)c1 -27.5%, Nc1ccc2[nH]cc(CCC(=O)O)c2c1 -1.6% [at 11.4 µM], Cc1ccc(CS(=O)(=O)CCC(=O)N2CCOCC2)cc1 -2.96%, Cc1cc(Cc2cc(C)cc(C(C)(C)C)c2O)c(O)c(Cc2cc(C)cc(C(C)(C)C)c2O)c1 -19.8% [at 11.4 µM], Cc1ccc(OCC(=O)NNC(=O)CCC(=O)NCc2ccccc2)cc1 -28.6%, Cc1cc(NC(=O)CCCC(=O)OCC(F)(F)C(F)F)cc(C)c1C(=O)O -0.842%, O=C(O)CCC(=O)N1CCOc2ccc(Cl)cc21 4.52%, COc1ccc(-n2c(=O)cnc3cnc(OC)nc32)cc1 -17.2%, COCCCNC(=O)Cn1nc(-c2ccccc2OC)ccc1=O -9.12%, CCN1CCN(c2nc3c(c(=O)[nH]c(=O)n3C)n2CCCSc2ncccn2)CC1 1.03%, CC1CC(=O)c2cnc(N)nc2C1 (stereo not drawn) 6.35%, CC[N+](CC)(CC)CC -3.53%, CCS(=O)(=O)N1CCCC(C(=O)NCCCOC(C)C)C1 (stereo not drawn) -3.86%, COCCNc1ccnc(-c2ccccc2C(F)(F)F)n1 -8.14%, c1ccc2c(NC3CCNCC3)nc(-c3ccoc3)nc2c1 -5.63%, Cc1nn(CC(=O)NCCN2CCOCC2)c(C)c1[N+](=O)[O-] -13.5%, O=C(O)Cc1cc2ccccc2nc1C(=O)O 9.42%, O=C(NOC(=O)c1cc(Br)ccc1Cl)c1cccs1 8.25%, CC(=O)OC1CCC(OC(C)=O)c2c1n([O-])c(C)c(C)[n+]2=O (stereo not drawn) -8.36%, COC(=O)N1CCC2(CCN(C(=O)NC(C)C)CC2)CC1 -3.12%, COc1ccc(/C=C2\N=C(c3c(-c4ccccc4)noc3C)OC2=O)cc1OC -39.1%, Cc1ncc([N+](=O)[O-])n1CC(=O)NCc1ccccc1 0.475%, O=C(O)[C@H]1CN[C@H](C(=O)O)C1 0.628%, CC(=O)c1ccc(-n2c(CCC(=O)O)ccc2-c2cccs2)cc1 -24.9%

AC50, inactive:
CCN(CC)CCNC(=O)Cn1nc(-c2ccc(C)cc2)ccc1=O

AC50, active:
CCCCN(C)CCCNC(=O)CS(=O)Cc1nc(-c2ccc(OC)c(OC)c2)oc1C (stereo not drawn) 14.1 µM, CNC(=O)[C@H](C)[C@H]1C[C@]1(C)[C@H](NC(=O)OCc1ccccc1)c1ccccc1 2 µM, CC(C)C(=O)NCCc1nc2ccccc2n1CCCOc1ccc(Cl)cc1 11.2 µM, CCCCNC(=O)CCC(=O)Nc1ccc2nc(N3CCOCC3)cc(C)c2c1 5.01 µM, CC(=O)Nc1ccc(OCC(O)Cn2cnc3ccccc32)cc1 (stereo not drawn) 14.1 µM, CC[N+](C)(CC)CCC[n+]1c(-c2ccccc2)c2cc(N)ccc2c2ccc(N)cc21 15.8 µM, Cc1ccc(C)c(S(=O)(=O)NC(C)C(=O)Nc2ccc(-c3nc4ccccc4s3)cc2)c1 (stereo not drawn) 3.55 µM, C=CCN(CC=C)C(=O)C(=O)c1cc(C)n(-c2ccc([N+](=O)[O-])cc2)c1C 2.82 µM, COc1ccc(Oc2ncc3nc(-c4cn(C)c5ccccc45)c(=O)n(C4CC4)c3n2)cc1 12.6 µM, COc1ccccc1CNc1ncnc2ccc(-c3ccoc3)cc12 15.8 µM, CC(=O)NCCNc1ncnc2ccc(-c3ccc4c(c3)OCO4)cc12 5.01 µM, O=C(c1cccc(F)c1)N1CCC2(CCCN(Cc3nccs3)C2)CC1 10 µM, COc1ccc(/C=C/C(=O)NCc2cn(C)nc2C)cc1COc1ccc(Br)cc1 3.16 µM, c1cncc(-c2ccc3ncnc(N4CCNCC4)c3c2)c1 12.6 µM, COc1ccc(C(C(=O)Nc2ccc(F)cc2)N(C(=O)Cn2nnc3ccccc32)C2CC2)cc1 (stereo not drawn) 3.55 µM, CCOC(=O)C1=C(C)Nc2ncnn2C1c1cccnc1 (stereo not drawn) 11.2 µM, CCOc1cc(NC(=S)Nc2cccc(C)c2)c(OCC)cc1NC(=O)CC(C)C 11.2 µM, COc1ccc2nc(C)cc(SCC(=O)Nc3c(C)cc(C)cc3C)c2c1 2.51 µM, Cc1cc(NC(=O)Nc2ccc3c(ccn3C)c2)sn1 12.6 µM, Cc1cc(Cl)nc2ccc(Cc3ccc4nc(Cl)cc(C)c4c3)cc12 3.16 µM, C/C(CCN1CCCCc2nc(C)c(C)cc21)=N\OC[C@@H](O)COCc1ccco1 3.98 µM, Cc1ccc2c(c1)N(CCC(=O)NCc1ccc3c(c1)OCO3)C(=O)CO2 0.112 µM, CC[C@]1(O)C[C@H]2CN(CCc3c([nH]c4ccccc34)[C@](C(=O)OC)(c3cc4c(cc3OC)N(C=O)[C@H]3[C@@](O)(C(=O)OC)[C@H](OC(C)=O)[C@@]5(CC)C=CCN6CC[C@]43[C@H]65)C2)C1 3.98 µM, COc1ccc(CNc2ccnc(-c3c(C)noc3C)n2)c(OC)c1 2.51 µM, Cc1ccc(C)c(-c2nn(-c3cc(N4CCN(CCO)CC4)ccc3[N+](=O)[O-])c(=O)c3ccccc23)c1 12.6 µM, CN(C)c1ccc(-c2cc(NCc3ccccc3)ncn2)cc1 15.8 µM, Cc1ccc(NS(=O)(=O)c2ccc(OCC(=O)Nc3cccc([N+](=O)[O-])c3)c(C)c2)cc1 2 µM, COc1cc(OC)cc(C(=O)NCC(=O)OC2CCOC2=O)c1 (stereo not drawn) 25.1 µM, O=C(Nc1ccccc1C(=O)Nc1ccc2c(c1)OCO2)c1ccco1 1.26 µM, O=C(CCN1C(=O)c2ccccc2C1=O)NC(=S)Nc1cccc(Cl)c1 15.8 µM, COc1ncc2ncc(=O)n(Cc3ccc(F)cc3)c2n1 10 µM, CN1C(=O)/C(=C\c2ccccc2)Sc2ccc(C(=O)N3CCN(c4ccccn4)CC3)cc21 14.1 µM, COc1cccc(C(=O)N2N=C(c3cccc(OC)c3)CC2(O)C(F)(F)F)c1 (stereo not drawn) 7.94 µM, COc1ccc(N2CCN(Cc3nc4c(c(=O)[nH]c(=O)n4C)n3CCCc3ccccc3)CC2)cc1 2.24 µM, Cc1ccc(-c2n[nH]c(=S)n2/N=C/c2cccn2C)cc1 12.6 µM, COc1ccccc1-c1nc(NCc2cnc(C)cn2)c2ccccc2n1 15.8 µM, COc1ccc(CNc2ncncc2-c2ccccc2C(F)(F)F)c(OC)c1 0.316 µM, CCOc1ccc(OCC)c(-c2c(=O)n(OCc3ccccc3C(=O)OC)c3ccccc3[n+]2[O-])c1 14.1 µM, Cc1[nH]c2ccccc2c1CCNC(=O)c1ccc2c(c1[N+](=O)[O-])C(=O)c1ccccc1C2=O 8.91 µM, Cc1cc(C(=O)NNC(=S)NC(C)c2ccccc2)c2ccccc2n1 (stereo not drawn) 14.1 µM, CCOc1cccc(C2C(C(=O)c3ccc(C)o3)=C(O)C(=O)N2Cc2ccncc2)c1 (stereo not drawn) 5.01 µM, COc1ccc(-c2nnn(CC(=O)N(CC(=O)NCCC(C)C)Cc3cccs3)n2)cc1OC 12.6 µM, Cc1noc(C)c1-c1nccc(NCc2cccnc2)n1 3.98 µM
